Data as given in PubChem BioAssay (NCI).
The panel holds about 83,000 compounds, 20% with a hit somewhere; the sample as a whole holds those more often.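 Activity criterion: percent growth below 10, measured after cells in 96-well plates were exposed to a single compound concentration for 48 hours.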 Calls of active or inactive are those of the source.

What was measured:
Assay in all cases: NCI-60 one-dose screen, 48 h (100 = growth as untreated, 0 = no growth, -100 = all killed)
Conditions in all cases: 10 µM unless noted
T-47D breast = system: T-47D breast
MDA-MB-435 melanoma = system: MDA-MB-435 melanoma
SW-620 colon = system: SW-620 colon
MCF7 breast = system: MCF7 breast
HCT-116 colon = system: HCT-116 colon
HCC-2998 colon = system: HCC-2998 colon
KM12 colon = system: KM12 colon
BT-549 breast = system: BT-549 breast

Measured: growth

Cc1cc(S(=O)(=O)N(C)C)cc(NCC(=O)NC(=O)NCC(C)C)c1C
inactive: T-47D breast 110% | MDA-MB-435 melanoma 98.8% | SW-620 colon 98.4% | MCF7 breast 94.8% | HCT-116 colon 100% | HCC-2998 colon 120% | KM12 colon 102%

O=C(Nc1ccc2c(ccn2Cc2ccccn2)c1)c1ccnnc1
inactive: T-47D breast 97.9% | MDA-MB-435 melanoma 98.3% | SW-620 colon 101% | MCF7 breast 102% | HCT-116 colon 93.2% | HCC-2998 colon 120% | KM12 colon 99.4%

COc1ccc(S(=O)(=O)NCCCNc2nccc(-c3cn(C(C)(C)C)nc3-c3ccc(Cl)c(OC)c3)n2)cc1
inactive: T-47D breast 77.3% | MDA-MB-435 melanoma 89.6% | SW-620 colon 99.3% | MCF7 breast 82.4% | HCT-116 colon 66.6% | HCC-2998 colon 124% | KM12 colon 93%

O=C(Nc1ccc2c(ccn2Cc2ccccn2)c1)c1cnccn1
inactive: T-47D breast 101% | MDA-MB-435 melanoma 100% | SW-620 colon 93.7% | MCF7 breast 98.1% | HCT-116 colon 100% | HCC-2998 colon 115% | KM12 colon 100%

CC(=O)Nc1cccc(Nc2nc(N[C@@H](C)c3ccccc3)c3ccccc3n2)c1
inactive: T-47D breast 58.4% | SW-620 colon 20.4% | KM12 colon 22.9%
active: MDA-MB-435 melanoma -48.9% | MCF7 breast 8.63% | HCT-116 colon 6.47% | HCC-2998 colon -6.49%

Nc1nc(Nc2ccccc2SSc2ccccc2Nc2nc(N)nc(-c3ccc4ccccc4c3)n2)nc(-c2ccc3ccccc3c2)n1
inactive: T-47D breast 74.9% | MDA-MB-435 melanoma 85.2% | SW-620 colon 104% | MCF7 breast 76% | HCT-116 colon 57.9% | HCC-2998 colon 120% | KM12 colon 51.5%

NS(=O)(=O)c1ccc(Nc2nc(N/N=C/c3ccccn3)nc(Nc3ccccc3)n2)cc1
active: T-47D breast -18.4% | BT-549 breast -20.5% | MDA-MB-435 melanoma -84.9% | SW-620 colon -17.8% | MCF7 breast 1.45% | HCT-116 colon -30% | HCC-2998 colon -74.8% | KM12 colon 4.15%

CCCn1cnc2c(c1=N)C(c1ccc(F)cc1)c1sc3c(C)cccc3c1O2 (stereo unspecified)
inactive: T-47D breast 38.3% | SW-620 colon 16.4% | MCF7 breast 18.4% | HCT-116 colon 16.7% | HCC-2998 colon 57.3% | KM12 colon 24.9%
active: MDA-MB-435 melanoma -58%

COc1cc(-c2nn(C(C)(C)C)cc2-c2ccnc(NCCCNS(=O)(=O)c3ccc(C)cc3)n2)ccc1Cl
inactive: T-47D breast 84.6% | MDA-MB-435 melanoma 92.2% | SW-620 colon 93.7% | MCF7 breast 79.8% | HCT-116 colon 67.4% | HCC-2998 colon 115% | KM12 colon 94%

COc1cc(-c2nn(C(C)(C)C)cc2-c2ccnc(NCCCNS(=O)(=O)c3cccc(F)c3)n2)ccc1Cl
inactive: T-47D breast 69.5% | MDA-MB-435 melanoma 77.9% | SW-620 colon 89.7% | MCF7 breast 71.3% | HCT-116 colon 52.4% | HCC-2998 colon 103% | KM12 colon 80.3%
